For eleven compounds, Percent Effect results are on record in ChEMBL document CHEMBL3988442, “University of Dundee, Small-Polar-MMV Screening Library” (2021).

For some of these results: Results with a measured potency or affinity are listed apart.

Parameters in all cases: scale not given: direction of the effect not stated beside the values
The target of assay [1] is Protein translocase subunit SecA (Escherichia coli (strain K12)) (UniProt P10408). The assay is described as follows: Assay to Identify E. coli SecA ATPase Inhibitors. The following applies: 30 µM. In kind it is functional.
Chain of Protein translocase subunit SecA (Escherichia coli (strain K12)) (P10408 whole entry): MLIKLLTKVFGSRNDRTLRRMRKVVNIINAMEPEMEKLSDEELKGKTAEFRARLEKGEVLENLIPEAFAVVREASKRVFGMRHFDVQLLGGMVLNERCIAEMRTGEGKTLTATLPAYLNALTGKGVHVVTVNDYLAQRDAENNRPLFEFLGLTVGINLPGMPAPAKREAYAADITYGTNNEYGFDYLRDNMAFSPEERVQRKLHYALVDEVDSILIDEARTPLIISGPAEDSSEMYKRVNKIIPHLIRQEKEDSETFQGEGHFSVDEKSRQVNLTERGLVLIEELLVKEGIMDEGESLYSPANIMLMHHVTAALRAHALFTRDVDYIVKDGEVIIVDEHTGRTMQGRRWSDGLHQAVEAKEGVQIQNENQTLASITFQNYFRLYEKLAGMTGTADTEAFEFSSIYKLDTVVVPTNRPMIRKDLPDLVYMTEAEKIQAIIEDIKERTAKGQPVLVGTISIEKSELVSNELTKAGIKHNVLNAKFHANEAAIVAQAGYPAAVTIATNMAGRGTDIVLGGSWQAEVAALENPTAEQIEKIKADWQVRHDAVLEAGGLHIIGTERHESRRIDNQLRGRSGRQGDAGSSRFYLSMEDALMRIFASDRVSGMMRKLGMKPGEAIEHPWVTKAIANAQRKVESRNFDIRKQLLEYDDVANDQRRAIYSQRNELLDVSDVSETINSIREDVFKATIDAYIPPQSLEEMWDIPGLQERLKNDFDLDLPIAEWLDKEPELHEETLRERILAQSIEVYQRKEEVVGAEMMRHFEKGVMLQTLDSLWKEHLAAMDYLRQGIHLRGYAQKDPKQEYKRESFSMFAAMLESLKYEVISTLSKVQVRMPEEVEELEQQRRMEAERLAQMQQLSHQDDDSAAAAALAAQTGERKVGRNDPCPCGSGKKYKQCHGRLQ
For assay [2], the target named is T1, Ubiquitin-activating enzyme e1, putative (Leishmania donovani (strain BPK282A1)) (UniProt E9BSI1).
T1 sequence (whole entry): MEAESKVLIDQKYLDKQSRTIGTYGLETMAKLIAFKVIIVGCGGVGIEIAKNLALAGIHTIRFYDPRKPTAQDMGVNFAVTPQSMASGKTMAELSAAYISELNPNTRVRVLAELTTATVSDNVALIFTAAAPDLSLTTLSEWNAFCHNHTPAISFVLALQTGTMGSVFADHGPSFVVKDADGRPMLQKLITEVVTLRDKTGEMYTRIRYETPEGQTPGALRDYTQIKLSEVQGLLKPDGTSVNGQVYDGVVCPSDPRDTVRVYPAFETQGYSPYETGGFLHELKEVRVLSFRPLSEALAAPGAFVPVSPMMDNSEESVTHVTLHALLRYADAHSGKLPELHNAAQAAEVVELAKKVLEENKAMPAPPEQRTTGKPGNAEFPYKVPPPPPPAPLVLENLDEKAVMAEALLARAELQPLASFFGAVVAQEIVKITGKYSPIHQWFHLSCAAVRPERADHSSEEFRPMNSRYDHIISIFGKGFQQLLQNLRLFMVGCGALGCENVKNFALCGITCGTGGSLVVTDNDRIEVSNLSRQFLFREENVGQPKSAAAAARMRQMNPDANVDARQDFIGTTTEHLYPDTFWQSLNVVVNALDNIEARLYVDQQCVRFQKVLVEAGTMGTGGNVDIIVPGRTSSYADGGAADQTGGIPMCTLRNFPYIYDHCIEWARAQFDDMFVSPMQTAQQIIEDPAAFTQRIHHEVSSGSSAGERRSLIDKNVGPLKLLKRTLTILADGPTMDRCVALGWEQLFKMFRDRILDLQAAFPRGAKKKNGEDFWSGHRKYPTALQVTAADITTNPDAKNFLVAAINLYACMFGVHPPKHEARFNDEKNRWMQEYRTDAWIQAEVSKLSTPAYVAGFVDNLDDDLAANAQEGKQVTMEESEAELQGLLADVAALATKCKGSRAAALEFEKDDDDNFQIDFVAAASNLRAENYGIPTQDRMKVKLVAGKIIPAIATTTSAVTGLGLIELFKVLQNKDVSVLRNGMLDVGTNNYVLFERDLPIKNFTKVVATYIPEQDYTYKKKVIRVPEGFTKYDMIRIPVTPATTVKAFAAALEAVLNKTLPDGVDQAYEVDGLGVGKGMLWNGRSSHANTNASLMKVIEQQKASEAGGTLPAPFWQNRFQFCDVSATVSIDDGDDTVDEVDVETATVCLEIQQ
Put plainly: Leishmania donovani Ubiquitin Activating Enzyme (LdE1). In kind it is functional. As to conditions: 30 µM.

The target in assay [3] is AMP-activated protein kinase, AMPK (Homo sapiens) (UniProt P54646+O43741+P54619+Q9UGJ0+Q9Y478+Q13131+Q9UGI9). Put plainly: AMP-dependent Kinase enzyme assay. An in vitro enzyme assay that detects ADP turnover that is directly proportional to AMPK activity. This uses naive AMPK that is activated during the assay with MK-8722. Type of assay: functional. The following applies: 30 µM.

Assay [4] addresses Sialic acid-binding Ig-like lectin 9 (Homo sapiens) (UniProt Q9Y336). Put plainly: Hs-Siglec9 ALPHAscreen SOP 20170721. As to conditions: 10 µM. On the technique in general: In Alpha technology, singlet oxygen from a donor bead excites a nearby acceptor bead.
Assay [5] concerns Trypanosoma cruzi. Put plainly: Trypanosoma cruzi phosphomannomutase and mannose-1-phosphate guanylyltransferase assay. As to conditions: 10 µM. Type of assay: functional.
Assay [6] concerns the target T2, Arginase-2, mitochondrial (Homo sapiens) (UniProt P78540).
T2 sequence (whole entry): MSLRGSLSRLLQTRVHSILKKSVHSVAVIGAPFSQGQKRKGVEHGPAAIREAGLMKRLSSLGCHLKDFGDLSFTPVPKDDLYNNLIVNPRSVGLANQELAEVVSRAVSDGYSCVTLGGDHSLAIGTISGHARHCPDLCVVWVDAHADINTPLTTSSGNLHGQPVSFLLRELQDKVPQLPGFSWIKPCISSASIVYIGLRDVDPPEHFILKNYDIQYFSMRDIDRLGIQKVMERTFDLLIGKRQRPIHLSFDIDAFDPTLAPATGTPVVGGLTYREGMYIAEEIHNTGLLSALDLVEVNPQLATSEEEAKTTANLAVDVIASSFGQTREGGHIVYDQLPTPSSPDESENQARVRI
Put plainly: in vitro enzyme assay to detect the production of urea directly proportional to the activity of Arginase II. Note: in the data most compounds retested in dose-response had high values. As to conditions: 33.3 µM. Type of assay: functional.

The target in assay [7] is T3, Proteasome subunit beta (Trypanosoma cruzi) (UniProt O96673).
T3 sequence (whole entry): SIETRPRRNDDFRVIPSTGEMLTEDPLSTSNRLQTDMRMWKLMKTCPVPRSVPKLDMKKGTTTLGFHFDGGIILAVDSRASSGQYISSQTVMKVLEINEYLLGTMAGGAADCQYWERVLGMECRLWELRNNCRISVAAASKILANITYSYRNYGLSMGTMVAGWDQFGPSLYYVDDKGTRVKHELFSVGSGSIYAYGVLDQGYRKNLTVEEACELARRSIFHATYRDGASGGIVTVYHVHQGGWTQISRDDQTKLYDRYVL
The assay is described as follows: Trypanosoma cruzi proteasome chymotrypsin-like activity (TcProtChymo) assay. Note: in the data most compounds retested in dose-response had high values. In kind it is functional. The following applies: 9.37 µM.

The species named for assay [8] is Homo sapiens. Put plainly: To identify inhibition of the IFN signalling (Jak-Stat) pathway via expression of an eGFP reporter gene under the control of an IFN-stimulated response element (ISRE) containing MxA promoter. In kind it is functional. As to conditions: 30 µM. In general terms: A reporter such as luciferase makes a cellular process visible.
The target of assay [9] is T4, Tyrosyl-tRNA synthetase, putative (Trypanosoma cruzi (strain CL Brener)) (UniProt Q4DSP6).
T4 sequence (whole entry): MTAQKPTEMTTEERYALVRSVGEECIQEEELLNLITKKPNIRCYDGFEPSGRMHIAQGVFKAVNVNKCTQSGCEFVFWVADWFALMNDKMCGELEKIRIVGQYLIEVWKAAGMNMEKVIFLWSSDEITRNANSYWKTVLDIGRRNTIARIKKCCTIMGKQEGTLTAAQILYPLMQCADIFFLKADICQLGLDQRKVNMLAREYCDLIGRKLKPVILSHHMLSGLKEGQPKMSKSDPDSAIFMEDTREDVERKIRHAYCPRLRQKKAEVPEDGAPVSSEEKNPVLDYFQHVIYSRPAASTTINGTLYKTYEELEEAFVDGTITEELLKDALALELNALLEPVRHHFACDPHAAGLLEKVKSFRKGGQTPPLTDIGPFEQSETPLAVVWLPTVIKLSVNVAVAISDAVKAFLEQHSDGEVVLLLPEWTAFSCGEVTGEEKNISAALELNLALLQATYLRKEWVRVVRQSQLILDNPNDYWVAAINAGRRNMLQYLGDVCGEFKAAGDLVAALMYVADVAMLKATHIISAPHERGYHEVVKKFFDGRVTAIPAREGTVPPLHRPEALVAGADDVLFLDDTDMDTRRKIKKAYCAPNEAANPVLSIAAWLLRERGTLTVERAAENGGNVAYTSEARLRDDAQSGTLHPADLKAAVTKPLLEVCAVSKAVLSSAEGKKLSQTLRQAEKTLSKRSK
The assay is described as follows: Trypanosoma cruzi tyrosyl tRNA synthetase (TcYRS) _High Tyrosine SOP. Note: in the data most compounds retested in dose-response had high values. Type of assay: functional. The following applies: 30 µM.

Assay [10] has as its target T4, Tyrosyl-tRNA synthetase, putative (Trypanosoma cruzi (strain CL Brener)). Put plainly: Trypanosoma cruzi tyrosyl tRNA synthetase (TcYRS) SOP. Type of assay: functional. The following applies: 30 µM.
Assay [11] concerns the target Chromo domain-containing protein 1 (Saccharomyces cerevisiae (strain ATCC 204508 / S288c) (Baker's yeast)) (UniProt P32657). The assay is described as follows: ScCHD-1 Enzyme Inhibition Assay. Note: in the data most compounds retested in dose-response had high values. As to conditions: 30 µM. Type of assay: functional.

Chain of Chromo domain-containing protein 1 (Saccharomyces cerevisiae (strain ATCC 204508 / S288c) (Baker's yeast)) (P32657 whole entry, the tested form may be a part): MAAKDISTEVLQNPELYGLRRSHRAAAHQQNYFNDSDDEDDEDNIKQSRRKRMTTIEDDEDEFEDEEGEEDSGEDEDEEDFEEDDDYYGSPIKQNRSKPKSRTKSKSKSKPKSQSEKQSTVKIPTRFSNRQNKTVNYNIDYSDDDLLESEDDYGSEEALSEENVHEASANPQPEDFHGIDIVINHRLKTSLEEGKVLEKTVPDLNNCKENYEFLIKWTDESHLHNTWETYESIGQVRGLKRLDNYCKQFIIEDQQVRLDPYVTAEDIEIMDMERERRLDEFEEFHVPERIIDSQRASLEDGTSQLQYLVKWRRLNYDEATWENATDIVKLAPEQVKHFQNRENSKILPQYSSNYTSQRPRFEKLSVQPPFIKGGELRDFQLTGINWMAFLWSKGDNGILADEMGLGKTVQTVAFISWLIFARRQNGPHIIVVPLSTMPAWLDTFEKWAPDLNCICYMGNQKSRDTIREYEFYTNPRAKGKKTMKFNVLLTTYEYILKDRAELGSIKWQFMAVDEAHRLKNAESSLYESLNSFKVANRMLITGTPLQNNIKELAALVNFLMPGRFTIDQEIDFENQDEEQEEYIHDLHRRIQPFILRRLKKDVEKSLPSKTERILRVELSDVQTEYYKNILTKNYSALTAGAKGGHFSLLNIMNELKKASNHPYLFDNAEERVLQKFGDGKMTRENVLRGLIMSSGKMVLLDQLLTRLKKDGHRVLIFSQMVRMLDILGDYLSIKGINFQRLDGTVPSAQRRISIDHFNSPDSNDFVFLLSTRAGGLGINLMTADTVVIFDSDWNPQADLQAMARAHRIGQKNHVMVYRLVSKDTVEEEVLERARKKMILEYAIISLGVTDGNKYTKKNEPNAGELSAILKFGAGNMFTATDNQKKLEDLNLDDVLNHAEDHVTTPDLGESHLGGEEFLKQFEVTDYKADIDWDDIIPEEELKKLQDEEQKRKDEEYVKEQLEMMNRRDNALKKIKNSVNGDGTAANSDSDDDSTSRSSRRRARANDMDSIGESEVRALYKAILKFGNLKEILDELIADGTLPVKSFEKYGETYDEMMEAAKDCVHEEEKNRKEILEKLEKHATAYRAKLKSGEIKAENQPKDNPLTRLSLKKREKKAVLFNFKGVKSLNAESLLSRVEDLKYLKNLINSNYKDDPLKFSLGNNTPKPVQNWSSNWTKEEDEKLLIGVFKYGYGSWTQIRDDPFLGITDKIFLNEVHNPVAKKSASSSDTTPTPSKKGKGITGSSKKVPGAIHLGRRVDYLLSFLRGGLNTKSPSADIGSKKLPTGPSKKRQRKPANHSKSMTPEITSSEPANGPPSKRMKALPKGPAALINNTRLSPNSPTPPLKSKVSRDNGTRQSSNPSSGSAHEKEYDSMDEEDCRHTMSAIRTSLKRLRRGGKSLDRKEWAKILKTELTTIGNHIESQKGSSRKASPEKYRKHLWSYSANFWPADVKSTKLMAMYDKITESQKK
Chain of Sialic acid-binding Ig-like lectin 9 (Homo sapiens) (Q9Y336 whole entry): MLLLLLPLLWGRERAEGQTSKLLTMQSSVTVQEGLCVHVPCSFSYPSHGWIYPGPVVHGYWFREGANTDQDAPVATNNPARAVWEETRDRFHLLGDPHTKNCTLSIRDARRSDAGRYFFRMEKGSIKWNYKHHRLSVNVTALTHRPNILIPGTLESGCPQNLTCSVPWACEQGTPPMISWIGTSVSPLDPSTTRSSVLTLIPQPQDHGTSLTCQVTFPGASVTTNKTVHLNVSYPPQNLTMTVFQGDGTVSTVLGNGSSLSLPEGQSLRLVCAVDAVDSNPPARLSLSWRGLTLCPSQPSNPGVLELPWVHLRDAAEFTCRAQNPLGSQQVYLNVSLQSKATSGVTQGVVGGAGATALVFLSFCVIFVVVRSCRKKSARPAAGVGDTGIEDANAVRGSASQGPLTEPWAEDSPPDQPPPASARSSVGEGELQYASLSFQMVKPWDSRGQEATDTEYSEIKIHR

`COc1ccc(CN2CCc3nc(C4CCCCN4C)ncc3C2)cc1` (stereo unspecified): the Percent Effect in assay [1] was -0.233%; in assay [2] it was -8%; in assay [3], -0.187%; in assay [4], -0.354%; in assay [5], 3.54%; in assay [6], -2.1%. For the same compound, the Percent Effect in assay [7] was 28.3%; in [8], 11.8%; in assay [9], 21.3%; in assay [10] it was 26.9%; in assay [11], -1.3%.

`CCCS(=O)(=O)N1CCN(c2cc(-n3nc(C)cc3C)nc(C)n2)CC1`: the Percent Effect in [1] is -2.23%; in assay [2] it was 0%; in assay [3], -0.103%; in assay [4], 1.6%; in assay [5] it was 7.57%; in [6], 2.76%. In addition, the Percent Effect in assay [7] was 10.7%; in [8] it was -11%; in assay [9], 2.15%; in [10] it was -3.7%; in assay [11] it was -4.3%.

Regarding `Cc1nc(CN2C(=O)CC[C@@H]3[C@H]2CCN3C(=O)NC2CC2)cs1`, the Percent Effect in assay [1] was 1.26%; in assay [2], 16.2%; in assay [3] it was -5.26%; in assay [4], -11.1%; in [5], -3.23%; in assay [6], 0.955%. Further, the Percent Effect is 10.2% in [7]; 16.1% in [8]; 1.08% in [9]; 12.8% in assay [10]; -6.62% in assay [11].

As for `CCc1nccn1C1CCCN(C(=O)Cc2n[nH]c3ccccc23)C1` (stereo unspecified), the Percent Effect was -3.99% in [1]; 3.8% in assay [2]; 8.48% in assay [3]; 8.66% in [4]; -4.62% in assay [5]; 3.66% in assay [6]. Also, the Percent Effect in [7] is -0.858%; in assay [8] it was 1.26%; in [9], 2.08%; in assay [10] it was 15.2%; in [11], -2.38%.

Regarding `CC(C)(CNC(=O)NCCOc1cccc(F)c1)C(N)=O`, the Percent Effect in assay [1] is -3.85%; in [2], 7.89%; in [3], 1.82%; in assay [4], 8.76%; in assay [5] it was 0.94%; in assay [6], 2.3%. The Percent Effect was 0.167% in assay [7]; -5.69% in assay [8]; 6.37% in assay [9]; 17.1% in assay [10]; -6.58% in assay [11].

Take `CCOc1ncccc1NC(=O)NCC(O)c1ccccc1OC` (stereo unspecified): the Percent Effect is -2.5% in assay [1]; 22.8% in [2]; 4.8% in assay [3]; -4.05% in [4]; 4.06% in assay [5]; 4.94% in assay [6]. Besides, the Percent Effect was 9.75% in [7]; 23.4% in assay [8]; 3.45% in assay [9]; 21.5% in assay [10]; -7.12% in [11].

For the compound `CCn1ccnc1CN1CCCC(CO)(Cc2cccc(Cl)c2)C1` (stereo unspecified), the Percent Effect in assay [1] was -5.53%; in [2], 2.7%; in assay [3], -2.31%; in assay [4] it was 28.9%; in [5] it was 3.23%; in [6] it was -1.24%. Further, the Percent Effect is 3.18% in assay [7]; -2.28% in [8]; 2.15% in assay [9]; 11.1% in [10]; -1.59% in assay [11].

Turning to `Cc1nc(C)n(CC2CCCN2Cc2cscn2)n1` (stereo unspecified), the Percent Effect in assay [1] was -4.14%; in assay [2], 2.6%; in [3], 3.5%; in assay [4], 10.9%; in [5] it was 2.64%; in assay [6], -0.21%. Further, the Percent Effect in assay [7] was -0.404%; in [8] it was -14.6%; in assay [9], 5.71%; in assay [10], 11.8%; in assay [11], -13.6%.

Regarding `CC1(C)CN(C(=O)NCCc2ccn(-c3ccccc3)n2)CCO1`, the Percent Effect was -4.22% in assay [1]; -2.6% in assay [2]; 8.97% in [3]; 11.9% in [4]; 1.47% in assay [5]; 4% in assay [6]. Also, the Percent Effect was 2.02% in [7]; 8.51% in assay [8]; 2.86% in assay [9]; 7.06% in [10]; -12.9% in assay [11].

As for `Cn1ccnc1CN1C[C@@H](CN2CCC(CO)CC2)[C@@H](CO)C1`, the Percent Effect in [1] was -7.42%; in assay [2], 5.41%; in [3] it was -7.54%; in assay [4], 7.63%; in assay [5] it was 6.37%; in [6] it was -1.43%. Also, the Percent Effect in assay [7] is 17.4%; in [8], 7.57%; in assay [9], 1.59%; in [10], 14.6%; in [11], -5.25%.

For the compound `COc1cc2nc(C)n(CC(=O)NCCCN(C)C)c(=O)c2cc1OC`, the Percent Effect in assay [1] is -0.823%; in [2], 20%; in [3], -6.34%; in [4], -3.21%; in assay [5], 4.13%; in [6], -2.99%. Moreover, the Percent Effect is 17.4% in [7]; 12.2% in assay [8]; 6.35% in assay [9]; 15.4% in assay [10]; -9.62% in [11].
